Sampled rows, rich in hits. Any-hit rate of the full collection: about 2.6%.
Ba/F3 V617F tox = reduce viability of Ba/F3 cells dependent on JAK2V617F. inhibition, % at 5.6 µM. Ba/F3 EpoR-JAK2V617F viability, ATP luminescence. hit rate 1.1% among 220,000. AID 1446;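 active = inhibition above the campaign mean plus 3 SD over all tested compounds, cut at about 24% in these data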;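 also: cytokine-independent growth of Ba/F3 cells driven by EpoR plus mutant JAK2; 0% = DMSO-treated cells and 100% = JAK inhibitor I control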
BaF3 parental = counter-screen for JAK2V617F inhibitors: parental Ba/F3 viability inhibitors. CellTiter-Glo ATP luminescence. inhibition, % at 5.6 µM. hit rate 1.1% among 220,000. AID 1486;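 active = inhibition above a per-campaign cutoff, the mean inhibition of all tested compounds plus 3 SD, cut at about 27% in these data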;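 also: 0% = DMSO wells and 100% = JAK Inhibitor I control wells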
KLF5 inh = kruppel-like factor 5 inhibition | DLD-1 KLF5 promoter-luciferase reporter, luminescence | AID 1700 | hit rate 0.23% among 290,000 | inhibition, % at 5 µM;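 active = inhibition above a per-plate limit of that plate's mean compound inhibition plus 3 SD, cut at about 60% in these data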;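 also: 0% = DMSO wells and 100% = LY294002 at 200 µM; higher means less KLF5 promoter-driven luciferase light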
IEC-6 cytotox = kills IEC-6 intestinal cells in KLF5 counter-screen | inhibition, % at 5 µM | hit rate 0.78% among 290,000 | IEC-6 cytotoxicity, luminescence viability; in the data active = inhibition above about 22%;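 also: 0% = plate median of test compound wells and 100% = cytotoxic reference compound wells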
FID counter = counter-screen for HCV NS3 helicase inhibitors: DNA intercalator displacement; inhibition, % at 7.9 µM; AID 1845; DNA fluorescent intercalator displacement, fluorescence; hit rate 0.17% among 290,000; in the data active = inhibition above about 37%;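 also: 0% = vehicle and 100% = reference compound; higher means more ethidium bromide displaced from hairpin DNA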
GPR7 antag = antagonists of human GPR7 (neuropeptides B/W receptor 1) | P48145 | GPR7-expressing cells, fluorescence antagonist assay | inhibition, % at 4.4 µM | hit rate 1.1% among 290,000 | AID 1861; in the data active = inhibition above about 16%, passing the limit was not always enough;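 also: cells stimulated with the agonist NPW; 0% = agonist with vehicle and 100% = vehicle without agonist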
Target sequence (P48145 whole entry, looked up): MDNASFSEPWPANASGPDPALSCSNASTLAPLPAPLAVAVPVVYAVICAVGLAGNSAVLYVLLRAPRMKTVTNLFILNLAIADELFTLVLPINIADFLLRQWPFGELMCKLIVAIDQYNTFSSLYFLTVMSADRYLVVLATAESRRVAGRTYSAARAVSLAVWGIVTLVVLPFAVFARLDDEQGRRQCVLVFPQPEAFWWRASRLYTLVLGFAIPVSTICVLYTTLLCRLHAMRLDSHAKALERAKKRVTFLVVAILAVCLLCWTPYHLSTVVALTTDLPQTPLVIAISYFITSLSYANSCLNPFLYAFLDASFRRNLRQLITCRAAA
Numbers without * were called inactive; nt = no result shown.

SMILES	Ba/F3 V617F tox	BaF3 parental	KLF5 inh	IEC-6 cytotox	FID counter	GPR7 antag
CCC(C)NC(=S)Nc1ccc(C(=O)OC)cc1 (configuration not stated)	6.6	49.6*	-22.2	9.5	-7.1	8.3
COc1ccc(C2CC(C(F)(F)F)n3nc(C(=O)NCc4c(C)nn(C)c4C)c(Cl)c3N2)cc1 (configuration not stated)	36.3*	43.8*	-19.5	5.4	-40.2	4.0
Cc1c(CCC(=O)NCCCn2ccnc2)c(=O)oc2c(C)c3occ(C(C)(C)C)c3cc12	nt	nt	-2.1	2.2	37.5*	-8.6
c1ccc(-c2c[n+]3c(n2-c2ccccc2)SCC3)cc1	65.6*	61.0*	-20.4	-1.0	5.1	-2.2
CCCC(=O)N(Cc1cc(=O)[nH]c2ccccc12)c1ccccc1OC	nt	nt	-2.8	3.4	-37.3	-3.0
COc1ccc(Cl)cc1C(=O)Nc1ccccc1N1CCN(C(=O)C(C)C)CC1	3.4	6.3	-2.7	0.0	-25.5	19.9*
CC(C)(C)SCCNC(=O)/C=C/c1ccccc1	-0.3	44.9*	-42.2	-0.2	-9.5	-4.8
CC(=O)N1CN(S(=O)(=O)c2ccc(C)cc2)CC1C (configuration not stated)	2.4	8.9	-8.0	-3.2	-6.9	-9.3
Cc1oc2c(c1C(=O)c1ccc(Cl)cc1)C(=O)C(=O)c1ccccc1-2	-1.6	3.5	18.1	-1.6	6.7	28.2*
Cc1ccc(S(=O)(=O)NCc2ccc(C(=O)NCCc3ccc(S(N)(=O)=O)cc3)cc2)cc1	nt	nt	-31.1	-1.1	-16.1	-5.5
C#CCOCCOCCOCCNc1nc(N2CCN(C(=O)[C@H](Cc3cc4ccccc4[nH]3)n3cc([C@@H](N)C(C)CC)nn3)CC2)nc(N2CCN(C(=O)[C@H](CCCCN)n3cc([C@@H](N)CC(C)C)nn3)CC2)n1 (some centres not stated)	-0.7	-6.0	7.8	-1.1	44.5*	-6.2
CNCc1cc(Br)c(OCC(=O)Nc2ccccc2OC)c(OC)c1	-0.5	4.6	-7.8	1.3	19.3	1.2
CCN(CC)c1ccc2cc(-c3nnc(-c4ccccc4)o3)c(=O)oc2c1	-3.3	-0.7	-119.6	4.4	-2.1	17.6
Cc1nc2cc(C(=O)O)ccc2n1-c1ccc(F)cc1F	-0.6	5.1	-33.4	-6.5	0.3	-13.3
COc1ccccc1CC(=O)Nc1ccc([N+](=O)[O-])cc1O	6.3	2.5	-2.4	1.3	5.7	29.3*
CCc1ccccc1NC(=O)Cn1nc(C)n2cccc2c1=O	nt	nt	-15.3	-0.1	-1.4	-14.7
CCCN(CCC)C(=O)C1CCN(c2cc(C)nc3c(-c4ccc(OC)c(OC)c4)c(C)nn23)CC1	-0.1	39.5*	-58.4	0.0	-14.5	-5.2
CSc1ccc(CN2CCN(Cc3ccc([N+](=O)[O-])cc3)CC2)cc1	-2.6	-0.1	-13.2	-3.7	14.0	31.0*
CCOc1cc(N2CCOCC2)c(OCC)cc1NC(=O)CCS(=O)(=O)c1ccc(Cl)cc1	-2.0	1.1	-7.5	-0.5	-25.6	2.3
CCOc1ccc(NC(=O)CCS(=O)(=O)c2ccc3c(c2)CCCN3C(C)=O)cc1	-3.0	3.9	-9.5	3.2	-5.2	-13.3
CCS(=O)(=O)N1CCN(C2CCC(c3ccccc3)CC2)CC1 (configuration not stated)	2.4	8.4	-5.4	-5.9	12.0	-4.8
COc1cc(C(C(=O)NC2CCCCC2)N(Cc2ccco2)C(=O)c2cnccn2)cc(OC)c1OC (configuration not stated)	-1.1	1.3	-26.4	-7.6	-9.0	-3.6
Cc1ccc(-n2c(SCC(N)=O)nc(O)cc2=O)cc1	-3.4	5.8	-6.0	-3.6	-41.0	-9.8
Cc1ccccc1NC(=S)N/N=C/c1ccc(O)cc1O	0.0	3.2	-49.9	0.8	-6.8	0.8
CCOc1ccc(CCNC(=O)C2CCN(S(=O)(=O)N3CCCCC3)CC2)cc1OCC	-1.2	92.6*	-15.9	-1.4	-48.0	-1.1
SMILES	Ba/F3 V617F tox	BaF3 parental	KLF5 inh	IEC-6 cytotox	FID counter	GPR7 antag
Cc1cc(NC(=O)CN2C(=O)c3ccccc3C2=O)no1	-3.0	0.6	4.5	4.4	-0.8	-15.9
Cc1cc2nc3c(c(C(F)(F)F)n2n1)CCCC3	-1.6	3.4	-24.5	5.0	1.6	-8.1
Cc1cc(Sc2nnc(N)s2)c2ccccc2n1	96.1*	76.8*	18.1	18.2	0.0	-9.8
CCOc1ccc(-n2c(-c3ccc(Cl)cc3)c[n+]3c2SCC3)cc1	70.0*	74.4*	19.1	2.3	5.6	-2.6
CN(C)c1ccc(-c2nc3ccccc3n2C)cc1	44.1*	53.1*	-13.7	11.5	-6.0	8.8
O=C(CSc1nnc(COc2cccc3cccnc23)o1)N1CCc2ccccc21	0.3	94.4*	-15.2	0.7	0.2	-2.7
CCOc1ccc(/C=N/n2c(SC)nnc2-c2ccccc2)cc1OCC	-2.1	-1.6	-7.4	3.7	-5.8	-3.5
Cc1c(Br)c([N+](=O)[O-])nn1CC(=O)Nc1ccc2nc3n(c(=O)c2c1)CCCC3	nt	nt	-48.6	0.3	64.4*	-16.6
Cc1[nH]n(-c2ccccc2)c(=O)c1/C=N/Nc1nncc(-c2ccccc2)n1	53.0*	35.9*	35.2	-0.3	-11.5	-0.5
CC1Cc2ccccc2N1c1nc(C2CC2)nc2c1nnn2Cc1ccccc1 (configuration not stated)	0.9	4.8	-10.2	-0.1	-6.0	-13.1
COC(=O)C(NC(=O)c1ccc(F)cc1)(Nc1ncc(S(=O)(=O)c2ccc([N+](=O)[O-])cc2)s1)C(F)(F)F (configuration not stated)	-2.4	0.9	-18.9	-12.1	-0.5	-0.5
COc1cc(C2=NOC(C(=O)NCc3cccnc3)C2)cc(OC)c1OC (configuration not stated)	nt	nt	-22.0	-2.2	-5.0	6.1
CCCc1cc(=O)n2[nH]c(Cc3ccccc3)nc2n1	0.2	2.6	-6.9	2.4	-0.9	17.6*
COC(=O)C1CCN(C(=O)CN(C)Cc2ccc(C(C)(C)C)cc2)CC1	nt	nt	-5.3	0.3	-3.4	-7.9
Cc1ccc(C(=O)NNC(=S)Nc2cccc(Cl)c2Cl)cc1[N+](=O)[O-]	-1.3	-0.3	-36.2	-2.6	-4.8	-9.1
CCCN(CCC)CCCNC(=O)c1cc2cc3ccc(OC)cc3nc2o1	8.6	11.0	-23.9	8.7	37.4*	-13.9
CCC1(C)OC(=O)N2CCc3c(C)[nH]c4c(C)ccc(c34)C21C (configuration not stated)	6.2	5.4	-19.0	14.1	-16.9	17.8*
CCOC(=O)C(C)Oc1cccc2c(=O)n(CC(=O)NCCc3ccccc3)ccc12 (configuration not stated)	2.3	4.5	5.8	-1.0	-37.9	11.3
CCN(CC)CCn1c(C)nc2c(sc3nc4c(cc32)COC(C)(C)C4)c1=O	-2.5	1.9	1.6	3.3	2.5	-3.4
O=[N+]([O-])c1ccc(C2=NN(c3ccccc3)C(c3ccco3)C2)cc1 (configuration not stated)	0.6	-0.7	-43.8	-4.4	-10.6	24.4*
Nc1ccc(S(=O)(=O)c2ccccc2)nc1	nt	nt	-15.5	-7.4	-2.8	-12.3
Cc1ccc(-c2csc(NC(=O)CCNC(=O)c3ccc(Cl)cc3)n2)cc1	-2.3	2.0	-0.9	-2.5	-4.4	-9.8
